For 31 compounds, outcome and AC50 results are on record in PubChem BioAssay (EPA / NIEHS).

SMILES strings stand for the structures. Inconclusive results are not listed. Activity calls are given as the source filed them. Rule for the calls: active = hit-call score of the fitted dose curve at least 0.9, where 1 is the maximum; inconclusive = response in the unintended direction; inactive = score below 0.9.

Assay [1] has as its target human Peroxisome Proliferator-activated Receptor alpha (PPARa), PPARA (gene 5465) (UniProt Q07869). Description: NVS_NR_hPPARa: NovaScreen (NVS) Nuclear Receptor Binding Assay for human Peroxisome Proliferator-activated Receptor alpha (PPARa) (AID 2283359).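 Note: activity means loss of TR-FRET signal versus DMSO baseline.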 The procedure, abridged:
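Cell-free binding assay with extracted human protein, read by TR-FRET 1 h after chemical dosing. Loss of signal relative to DMSO baseline indicates binding. Primary screen used duplicate single concentration (25 uM); actives followed up in concentration series.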

The target in assay [2] is Retinoic acid receptor alpha (Homo sapiens) (UniProt P10276). In words: NVS_NR_hRARa_Agonist: NovaScreen (NVS) Nuclear Receptor Binding Assay for human Retinoic Acid Alpha Receptor Agonism (RAR) (AID 2283361). The procedure, abridged: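 Cell-free TR-FRET binding read-out with extracted human RARα protein, read 2 h after compound addition. Gain of signal scored against DMSO baseline. Primary screen at a single 25 uM in duplicate; actives then retested in concentration series.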
Sequence of Retinoic acid receptor alpha (Homo sapiens) (P10276 whole entry, looked up): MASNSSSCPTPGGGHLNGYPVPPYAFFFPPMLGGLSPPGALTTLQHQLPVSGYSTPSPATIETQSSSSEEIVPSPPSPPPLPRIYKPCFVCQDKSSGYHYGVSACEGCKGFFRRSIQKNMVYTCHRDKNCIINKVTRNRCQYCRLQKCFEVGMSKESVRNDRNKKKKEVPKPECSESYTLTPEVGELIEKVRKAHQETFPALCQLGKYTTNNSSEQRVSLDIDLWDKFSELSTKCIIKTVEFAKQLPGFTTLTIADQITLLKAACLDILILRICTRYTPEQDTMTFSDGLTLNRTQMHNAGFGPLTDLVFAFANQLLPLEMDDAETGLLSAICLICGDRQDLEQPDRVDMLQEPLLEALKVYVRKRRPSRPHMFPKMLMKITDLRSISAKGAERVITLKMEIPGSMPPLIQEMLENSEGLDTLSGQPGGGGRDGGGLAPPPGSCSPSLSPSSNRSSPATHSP

The target of assay [3] is Glucocorticoid receptor (Homo sapiens) (UniProt P04150). Description: NVS_NR_hGR: NovaScreen (NVS) Nuclear Receptor Binding Assay for human Glucocorticoid Receptor (GR) (AID 2283363).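 For AC50: activity is loss of specific radioligand binding signal relative to DMSO.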 In short, it runs like this:
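Cell-free radioligand binding with extracted receptor protein, read by filter-based scintillation counting 16 hours after dosing. Loss of specific signal versus DMSO baseline was scored. Primary screen ran in duplicate at 25 uM; actives were followed up in concentration series.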

The target of assay [4] is rat Androgen Receptor (AR), Ar (gene 24208) (UniProt P15207). In words: NVS_NR_rAR: NovaScreen (NVS) Nuclear Receptor Binding Assay for rat Androgen Receptor (AR) (AID 2283366). In short, it runs like this: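 Cell-free radioligand binding on extracts of prostate from testosterone-pretreated rats, read by filter-based scintillation counting 18 h after dosing. Loss of bound signal fitted positively versus DMSO; primary screen in duplicate at 25 uM, actives followed up in concentration series.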
Sequence of rat Androgen Receptor (AR), Ar (gene 24208) (P15207 whole entry, looked up): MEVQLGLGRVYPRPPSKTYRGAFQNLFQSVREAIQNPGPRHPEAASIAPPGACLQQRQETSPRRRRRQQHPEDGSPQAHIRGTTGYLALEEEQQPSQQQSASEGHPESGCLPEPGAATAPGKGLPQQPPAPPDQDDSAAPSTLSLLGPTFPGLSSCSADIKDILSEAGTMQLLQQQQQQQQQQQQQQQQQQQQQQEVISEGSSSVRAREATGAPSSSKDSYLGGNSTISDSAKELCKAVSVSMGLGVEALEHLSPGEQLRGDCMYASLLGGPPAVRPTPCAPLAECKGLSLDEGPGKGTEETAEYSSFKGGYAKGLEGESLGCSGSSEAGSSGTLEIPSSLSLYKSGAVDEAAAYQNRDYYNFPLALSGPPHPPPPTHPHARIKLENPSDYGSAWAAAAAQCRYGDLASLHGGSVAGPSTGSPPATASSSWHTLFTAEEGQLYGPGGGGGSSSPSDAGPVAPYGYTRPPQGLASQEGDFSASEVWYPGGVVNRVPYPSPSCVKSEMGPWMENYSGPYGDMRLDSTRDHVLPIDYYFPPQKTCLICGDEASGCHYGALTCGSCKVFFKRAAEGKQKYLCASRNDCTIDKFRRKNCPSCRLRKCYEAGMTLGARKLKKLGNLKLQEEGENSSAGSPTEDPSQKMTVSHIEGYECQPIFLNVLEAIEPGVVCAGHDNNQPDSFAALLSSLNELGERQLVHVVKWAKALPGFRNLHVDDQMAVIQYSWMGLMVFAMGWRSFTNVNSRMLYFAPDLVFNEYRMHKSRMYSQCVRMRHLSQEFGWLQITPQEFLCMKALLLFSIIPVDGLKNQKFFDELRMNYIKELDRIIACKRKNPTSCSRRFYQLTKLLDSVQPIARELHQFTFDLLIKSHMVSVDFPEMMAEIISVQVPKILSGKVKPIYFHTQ

Assay [5] concerns the target human Adenosine Transporter (Adot), SLC29A1 (gene 2030) (UniProt Q99808). In words: NVS_TR_hAdoT: NovaScreen (NVS) Transporter Assay for human Adenosine Transporter (Adot) (AID 2283368). In short, it runs like this: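 U937-derived membranes, cell-free radioligand binding, filter scintillation 1 h after dosing. 25 uM duplicate screen; hits (e.g. 30% inhibition) run in concentration-response up to 50 uM; loss of signal versus DMSO.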

The target in assay [6] is Peroxisome proliferator-activated receptor gamma (Homo sapiens) (UniProt P37231). Description: NVS_NR_hPPARg: NovaScreen (NVS) Nuclear Receptor Binding Assay for human Peroxisome Proliferator-activated Receptor gamma (PPARg) (AID 2283370). The procedure, abridged:
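FP read-out, 2 h post-dose, cell-free extracted receptor protein. Signal loss vs DMSO negative control = binding activity. Single-conc duplicate HTS at 25 uM; concentration-response follow-up for actives.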

For assay [7], the target named is guinea pig Sigma Receptor, Non-selective Binding, SIGMAR1 (gene 100135589) (UniProt Q60492). Description: NVS_OR_gSIGMA_NonSelective: NovaScreen (NVS) Nuclear Receptor Binding Assay for guinea pig Sigma Receptor, Non-selective Binding (AID 2283367). In short, it runs like this: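 Guinea pig brain membranes, cell-free radioligand binding; read 1 h after dosing by filter-based scintillation counting. Loss of signal vs DMSO baseline taken as displacement. Primary screen single concentration 25 uM in duplicate; actives retested in concentration series.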
Sequence of guinea pig Sigma Receptor, Non-selective Binding, SIGMAR1 (gene 100135589) (Q60492 whole entry, looked up): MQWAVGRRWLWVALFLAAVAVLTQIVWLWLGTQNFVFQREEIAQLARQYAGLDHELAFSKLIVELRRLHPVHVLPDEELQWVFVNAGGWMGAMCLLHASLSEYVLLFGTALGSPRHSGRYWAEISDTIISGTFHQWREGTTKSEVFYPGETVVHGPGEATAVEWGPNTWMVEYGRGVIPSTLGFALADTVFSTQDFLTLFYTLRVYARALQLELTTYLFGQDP

Assay [8] concerns the target Retinoic acid receptor alpha (Homo sapiens) (UniProt P10276). Description: NVS_NR_hRAR_Antagonist: NovaScreen (NVS) Nuclear Receptor Binding Assay for human Retinoic Acid Alpha Receptor Antagonism (RAR) (AID 2283358). In short, it runs like this: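 Cell-free TR-FRET binding assay on extracted receptor protein, run in antagonist mode; signal read 2 hours after chemical dosing. Loss of signal was fitted relative to DMSO baseline. Screened at 25 uM in duplicate, actives followed up in concentration series.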

Assay [9] concerns the target human Thyroid Receptor Alpha (TRa), THRA (gene 7067) (UniProt P10827). Description: NVS_NR_hTRa_Antagonist: NovaScreen (NVS) Nuclear Receptor Binding Assay for human Thyroid Receptor Alpha Antagonism (TRa) (AID 2283362).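 Note: activity is loss of signal relative to DMSO baseline.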 The procedure, abridged:
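AlphaLISA chemiluminescent immunoassay readout, taken 1 h post-dosing in a cell-free system with extracted protein. Activity was scored as signal loss against DMSO negative control, from duplicate single-concentration (25 uM) testing followed by concentration-response follow-up.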

Assay [10] deals with Nuclear receptor subfamily 1 group I member 2 (Homo sapiens) (UniProt O75469). Description: NVS_NR_hPXR: NovaScreen (NVS) Nuclear Receptor Binding Assay for human Pregnane X Receptor (PXR) (AID 2283365).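 Note: a drop in FRET signal versus DMSO baseline means the compound binds.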 In short, it runs like this:
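TR-FRET signal read at 2 h in a cell-free human PXR binding format. DMSO served as negative control and baseline; activity scored as signal loss. Single-concentration duplicate screen (25 uM), then concentration-response follow-up.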

Sequence of human Thyroid Receptor Alpha (TRa), THRA (gene 7067) (P10827 whole entry, looked up): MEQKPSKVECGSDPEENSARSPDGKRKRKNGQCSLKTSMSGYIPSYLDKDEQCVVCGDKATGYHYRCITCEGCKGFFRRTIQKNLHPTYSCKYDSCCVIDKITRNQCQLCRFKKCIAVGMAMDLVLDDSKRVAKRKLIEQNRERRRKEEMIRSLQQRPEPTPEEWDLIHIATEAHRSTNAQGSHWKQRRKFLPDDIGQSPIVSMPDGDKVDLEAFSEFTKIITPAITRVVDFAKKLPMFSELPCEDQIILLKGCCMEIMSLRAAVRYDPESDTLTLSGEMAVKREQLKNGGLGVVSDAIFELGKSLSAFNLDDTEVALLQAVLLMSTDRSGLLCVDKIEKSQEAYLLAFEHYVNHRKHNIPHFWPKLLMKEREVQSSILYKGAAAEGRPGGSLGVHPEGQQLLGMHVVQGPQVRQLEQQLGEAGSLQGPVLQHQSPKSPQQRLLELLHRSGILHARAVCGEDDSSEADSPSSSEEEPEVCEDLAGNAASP
Sequence of Nuclear receptor subfamily 1 group I member 2 (Homo sapiens) (O75469 whole entry, looked up): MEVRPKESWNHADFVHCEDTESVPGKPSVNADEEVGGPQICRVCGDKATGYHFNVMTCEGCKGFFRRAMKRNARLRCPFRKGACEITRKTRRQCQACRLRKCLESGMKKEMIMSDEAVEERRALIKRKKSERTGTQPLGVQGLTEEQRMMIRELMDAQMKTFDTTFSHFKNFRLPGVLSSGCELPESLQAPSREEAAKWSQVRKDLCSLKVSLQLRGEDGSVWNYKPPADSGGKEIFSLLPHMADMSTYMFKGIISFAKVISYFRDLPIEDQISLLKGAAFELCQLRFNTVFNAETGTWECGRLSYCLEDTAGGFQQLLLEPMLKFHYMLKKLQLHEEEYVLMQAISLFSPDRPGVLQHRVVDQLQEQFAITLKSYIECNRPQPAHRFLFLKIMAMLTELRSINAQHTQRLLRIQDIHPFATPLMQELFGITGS
Sequence of human Adenosine Transporter (Adot), SLC29A1 (gene 2030) (Q99808 whole entry, looked up): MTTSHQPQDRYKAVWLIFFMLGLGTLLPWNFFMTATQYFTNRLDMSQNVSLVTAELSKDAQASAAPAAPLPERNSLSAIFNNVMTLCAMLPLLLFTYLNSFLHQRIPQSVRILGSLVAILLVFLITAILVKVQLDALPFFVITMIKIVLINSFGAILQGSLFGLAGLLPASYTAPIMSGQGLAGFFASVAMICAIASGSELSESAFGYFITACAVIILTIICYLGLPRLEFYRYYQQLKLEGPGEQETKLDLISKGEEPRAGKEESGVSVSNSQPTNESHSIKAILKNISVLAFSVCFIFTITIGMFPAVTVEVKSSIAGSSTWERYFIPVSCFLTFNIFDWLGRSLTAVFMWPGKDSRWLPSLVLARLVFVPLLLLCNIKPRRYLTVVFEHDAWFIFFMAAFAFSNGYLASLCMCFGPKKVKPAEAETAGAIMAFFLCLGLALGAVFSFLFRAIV
Sequence of Glucocorticoid receptor (Homo sapiens) (P04150 whole entry, looked up): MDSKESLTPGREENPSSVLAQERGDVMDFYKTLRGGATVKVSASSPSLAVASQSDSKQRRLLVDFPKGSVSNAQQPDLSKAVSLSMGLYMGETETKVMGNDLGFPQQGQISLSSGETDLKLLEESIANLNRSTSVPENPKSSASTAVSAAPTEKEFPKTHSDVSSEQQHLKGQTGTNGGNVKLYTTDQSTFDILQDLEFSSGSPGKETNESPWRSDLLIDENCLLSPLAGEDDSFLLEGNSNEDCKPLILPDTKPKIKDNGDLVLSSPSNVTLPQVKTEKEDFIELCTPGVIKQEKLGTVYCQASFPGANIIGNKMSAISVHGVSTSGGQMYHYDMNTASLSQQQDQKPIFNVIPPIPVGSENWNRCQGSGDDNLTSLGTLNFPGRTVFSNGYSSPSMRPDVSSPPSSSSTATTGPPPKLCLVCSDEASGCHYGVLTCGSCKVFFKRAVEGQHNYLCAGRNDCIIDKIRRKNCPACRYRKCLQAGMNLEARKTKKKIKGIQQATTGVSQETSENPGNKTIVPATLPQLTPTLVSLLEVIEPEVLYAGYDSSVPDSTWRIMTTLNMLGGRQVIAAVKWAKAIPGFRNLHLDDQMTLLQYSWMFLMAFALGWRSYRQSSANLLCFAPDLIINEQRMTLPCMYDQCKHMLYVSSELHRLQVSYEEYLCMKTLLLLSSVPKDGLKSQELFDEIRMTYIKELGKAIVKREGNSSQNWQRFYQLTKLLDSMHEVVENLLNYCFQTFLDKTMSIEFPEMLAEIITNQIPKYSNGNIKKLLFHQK
Sequence of Peroxisome proliferator-activated receptor gamma (Homo sapiens) (P37231 whole entry, looked up): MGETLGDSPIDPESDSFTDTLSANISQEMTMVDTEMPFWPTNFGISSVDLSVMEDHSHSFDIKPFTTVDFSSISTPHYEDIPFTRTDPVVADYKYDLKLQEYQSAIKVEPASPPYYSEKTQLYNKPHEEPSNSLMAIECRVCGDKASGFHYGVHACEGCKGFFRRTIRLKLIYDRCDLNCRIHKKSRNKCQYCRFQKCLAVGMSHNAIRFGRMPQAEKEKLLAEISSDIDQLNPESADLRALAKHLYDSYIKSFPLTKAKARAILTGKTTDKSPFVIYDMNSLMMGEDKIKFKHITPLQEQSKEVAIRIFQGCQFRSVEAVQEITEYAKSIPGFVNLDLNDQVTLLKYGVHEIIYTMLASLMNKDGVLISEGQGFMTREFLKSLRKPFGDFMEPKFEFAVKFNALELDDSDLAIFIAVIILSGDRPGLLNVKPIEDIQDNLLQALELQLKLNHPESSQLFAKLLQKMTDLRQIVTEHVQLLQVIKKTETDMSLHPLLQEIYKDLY
Sequence of human Peroxisome Proliferator-activated Receptor alpha (PPARa), PPARA (gene 5465) (Q07869 whole entry, looked up): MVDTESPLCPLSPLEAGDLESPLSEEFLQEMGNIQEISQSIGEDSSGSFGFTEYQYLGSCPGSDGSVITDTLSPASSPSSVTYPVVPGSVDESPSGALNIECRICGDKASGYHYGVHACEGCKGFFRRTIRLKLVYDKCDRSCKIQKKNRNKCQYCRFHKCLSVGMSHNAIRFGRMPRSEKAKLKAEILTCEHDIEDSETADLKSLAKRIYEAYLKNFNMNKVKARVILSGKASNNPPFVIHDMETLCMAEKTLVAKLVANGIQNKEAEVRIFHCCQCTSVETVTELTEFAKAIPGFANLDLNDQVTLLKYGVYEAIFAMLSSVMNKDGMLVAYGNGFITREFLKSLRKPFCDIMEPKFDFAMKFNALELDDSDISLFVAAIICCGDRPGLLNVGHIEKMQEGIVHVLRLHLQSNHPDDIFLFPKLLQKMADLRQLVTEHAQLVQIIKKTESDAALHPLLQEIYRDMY

`CCOc1cccc(-n2cc(C(=O)N3CCN(c4cc(C(=O)O)c5ccccc5c4)CC3)nc2-c2ccc(C)cc2)c1`: the outcome in assay [1] and in [6] was inactive. The AC50 (as a rule, the midpoint of the concentration-response curve, whichever way the signal moves) in [2] was 16.2 µM (active); in [3], 14.6 µM (active); in [4] it was 13.5 µM (active); in assay [5], 14.8 µM (active).
Take `CC(C)CCCCCCCOC(=O)CCCCC(=O)OCCCCCCCC(C)C`: the outcome in assay [2] and in assay [7] was inactive.
Turning to `Clc1nc(Cl)c(Cl)c(Cl)c1Cl`, the compound was called inactive in assay [2] and in assay [6].
Take `CCCCC(CC)COC(=O)c1ccc(C(=O)OCC(CC)CCCC)cc1` (centres undefined): in assay [1], the AC50 is 25 µM (active). Besides, the outcome in assay [6] was inactive.
Take `O=C(CCCCCCCCc1cccnc1)N1CCC(C=C(c2ccccc2)c2ccccc2)CC1`: in [8], the compound was classed as inactive.
As to `Oc1ccc2c(c1)-c1ccccc1C2`, the result in assay [1], in [3] and in assay [6] was inactive.
`O=C1OC(=O)C2C3C=CC(C3)C12` (centres undefined): the call in assay [8] was inactive.
As for `CC(C)=CCCC(C)=CC=O`, the compound was called inactive in [1].
Consider `CCn1nc(Cc2ccccc2)cc1C1CCN(C[C@H]2C[C@H](N(C)[C@@H](C(=O)O)C(C)C)C[C@@H]2c2cccc(F)c2)CC1`, for which the compound was classed as inactive in assay [8] and in [3].
Regarding `CCc1cc(SCc2sc(-c3ccc(C(F)(F)F)cc3)nc2CN2CCN(c3ccc(OC)cc3)CC2)ccc1OCC(=O)O`, the AC50 was 0.00361 µM (active) in [1], 1.57 µM (active) in assay [3], 10.8 µM (active) in assay [5] and 7.42 µM (active) in assay [6].
Consider `Cc1[nH]cnc1C[C@H]1CCc2c(C)c3ccccc3n2C1=O`, for which the compound was called inactive in [9]. In addition, the AC50 in [7] was 10 µM (active).
Consider `Fc1ccccc1[C@@H](F)COC1CCC(Nc2ncnc3[nH]ncc23)CC1` (some centres undefined), for which the compound was called inactive in [1]. Further, the AC50 in assay [5] was 5.08 µM (active).
As for `On1ccccc1=S`, in assay [9], the AC50 was 9.11 µM (active).
On to `CN(C)c1ccc(Cc2ccc(N(C)C)cc2)cc1`, for which the call in [1] and in assay [10] was inactive. Also, the AC50 in assay [7] was 5.19 µM (active).
For the compound `Nc1ccc(Nc2ccccc2)cc1`, the AC50 in assay [1] was 46.3 µM (active); in [3], 14.6 µM (active).
Take `COc1cccc(-c2ccc(/C=C\CN3CCCCCC3)cc2Cl)c1`: the compound was classed as inactive in assay [1], in [9], in assay [10] and in assay [6]. The AC50 in assay [7] is 0.0104 µM (active).
Take `O=P(OC(CCl)CCl)(OC(CCl)CCl)OC(CCl)CCl`: the concentration at half-maximal activity (AC50) in assay [3] was 15.5 µM (active).
For the compound `CCCCCCc1ccc(O)cc1O`, the result in assay [1] and in assay [5] was inactive. Further, the AC50 is 33.7 µM (active) in assay [3] and 25 µM (active) in assay [6].
For the compound `Cn1cnc([N+](=O)[O-])c1Sc1ncnc2nc[nH]c12`, the compound was classed as inactive in assay [1], in assay [9] and in assay [6].
With `Cc1ccc(N)cc1O`, the outcome in assay [1], in [10] and in [5] was inactive.
In the case of `CNS(=O)(=O)c1cc(C(=O)N2CCC(CCN3C4CCC3CC(n3c(C)nc5ccccc53)C4)(c3cccc(F)c3)CC2)c(Cl)cc1F` (centres undefined), the call in [1], in assay [9] and in [6] was inactive.
In the case of `CCOC(=O)COc1ccc2c(c1)CC(NCC(O)c1cccc(Cl)c1)CC2` (centres undefined), the compound was called inactive in [1] and in assay [7].
Consider `CCCCCCCCCCCCCCCO`, for which the outcome in assay [1] was inactive.
For `O=C(O)c1cccc(Oc2ccccc2)c1`, the call in assay [8], in assay [1], in assay [5] and in [6] was inactive.
Regarding `Nc1nc2ncc(CNc3ccc(C(=O)N[C@@H](CCC(=O)O)C(=O)O)cc3)nc2c(=O)[nH]1`, the AC50 in [2] was 15.8 µM (active).
Turning to `CC(C)=CCCC(C)CCO` (centres undefined), the result in assay [1] and in [6] was inactive.
As for `CCOC(=O)c1ccc(C2CCC(NC[C@H](O)COc3ccc(O)c(NS(C)(=O)=O)c3)CC2)cc1` (some centres undefined), the call in assay [1], in assay [3] and in assay [6] was inactive.
With `Cn1c(=O)c2c(ncn2C)n(C)c1=O`, in assay [2], the call was inactive.
Turning to `Cn1c(=O)cc(Oc2ccc(F)cc2F)c2cnc(NCC(C)(C)O)nc21`, the AC50 in assay [3] was 2.48 µM (active); in assay [5], 25 µM (active); in assay [6], 32.4 µM (active). Besides, the result in [7] was inactive.
With `CC[C@H]1CC[C@H](NCc2cc3c(cc2OC)[C@H]2C[C@H]2C(=O)N3C)[C@H](c2ccccc2)N1`, the compound was classed as inactive in [2]. Besides, the AC50 in [7] was 10.9 µM (active).
Turning to `O=C(O)c1cccc(N(Cc2cccnc2)c2ccc(OC(F)F)c(OC(F)F)c2)c1`, the outcome in [4] was inactive.
